Data on 29 compounds can be found in PubChem BioAssay (NCATS).

Records with an inconclusive call do not appear. A number with no mark means an inactive call. Active and inactive are the calls of the source. Unless noted, calls come from the whole dose curve; as a rule, active = well fitted curve in the direction sought with a large enough effect; inconclusive = small, poorly fitted or top-dose-only effect, or another doubt; inactive = no such curve, though single readings can be large; an effect the other way counts as inactive or inconclusive.

For assay [1], the target named is Protein phosphatase 1D (Homo sapiens) (UniProt O15297). Nature of the assay: RapidFire Mass Spectrometry qHTS Assay for Modulators of WT P53-Induced Phosphatase 1 (WIP1) (AID 1347424).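 Note: amount of dephosphorylated VEPPL-S-QETFS peptide product formed by WIP1; series mostly up to about 63 µM; plate controls were DMSO wells for no effect and GSK830371 inhibitor control at 10 µM for full effect.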 The method, boiled down:
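WIP1 (10 nM final) was preincubated 1 h at room temperature with compounds in Tris-HCl pH 7.5, 30 mM MgCl2, TCEP, EGTA, BSA; 2 uM VEPPL-pS-QETFS phosphopeptide was added for 5 min, quenched with formic acid, and dephosphorylated product quantified by RapidFire MS.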

Assay [2] has the same target. Nature of the assay: Rhodamine-PBP qHTS Assay for Modulators of WT P53-Induced Phosphatase 1 (WIP1) (AID 1347425). Note: % of control where 0% means no effect. A digest of the protocol:
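5 nM WIP1 + 10 uM Rh-PBP, 50 mM Tris pH 7.5, 30 mM MgCl2, 1 mM TCEP, 0.1 mM EGTA, BSA; cpds pinned, 1 hr RT; + 10 uM phosphopeptide; fluorescence 1-min reads x 11 min; delta = f1 - f0.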
(Quantitative high-throughput screening tests each substance at several concentrations.)

Assay [3] is described as follows: Primary qHTS for inhibitors of La Crosse Virus (LACV) - induced cell death in SH-SY5Y cells (AID 1508616).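 Note: top concentration of the series differs between compounds; 0% = infected DMSO wells and 100% = uninfected DMSO wells; higher means more rescue of cells from virus-induced death.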 A digest of the protocol: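 Readout was luminescence from ATPLite 1step added after a 6-day LACV infection (0.01 MOI) of SH-SY5Y cells that had received pin-transferred compound 24 hr after seeding.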
Assay [4] addresses Calcium and integrin-binding protein 1 (Homo sapiens) (UniProt Q99828). The experiment in a line: Primary qHTS for Identification of Calcium Integrin Binding Protein 1 (CIB1) Competitor (AID 1508620).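 Note: GST tagged CIB1 binding a fluorescein labelled alphaIIb integrin peptide tracer; top concentration of the series differs between compounds; % is set by controls: 0 for no effect and ±100 for the full control effect.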 The method, boiled down:
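Fluorescence polarization competition: CIB1-GST (1 uM final) preincubated with compound 15 min at room temperature, then FITC-labeled alphaIIb peptide (100 nM final) added for another 15 min. Polarization read at Ex 480/Em 540.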

The nature of assay [5]: Primary qHTS for small molecule stabilizers of the endoplasmic reticulum resident proteome: Secreted ER Calcium Modulated Protein (SERCaMP) assay (AID 1508630). Note: % is set by controls: 0 for no effect and ±100 for the full control effect. The method, boiled down: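 GLuc-SERCaMP-expressing SH-SY5Y cells, pretreated 16 h with compound, are challenged with thapsigargin to empty ER calcium stores; after 4 h, coelenterazine is added directly to the medium and luminescence is imaged.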

Assay [6] in a line: A High-Content qHTS Against Drug Library for the Identification of Small Molecules that Inhibit DYT1 Early Onset Primary Dystonia-Associated Cell Pathology (AID 1645839; calls by dose curve; note: potency is the fitted concentration of half-maximal effect; for % pathology change, negative = correction: series mostly up to about 46 µM). The method, boiled down:
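Readout: %pathology, the punctate EGFP-TorsinA distribution from imaging, as the primary channel and cell count as the toxicity counterscreen. HEK293 Flp-In cells expressing delE TorsinA were induced with tetracycline and treated with compound for 48 h.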

Assay [7] in a line: Confirmatory qHTS for small molecule stabilizers of the endoplasmic reticulum resident proteome: Secreted ER Calcium Modulated Protein (SERCaMP) assay (AID 1508628).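 Note: SH-SY5Y cells given compound 16 h then thapsigargin 100 nM for 4 h; series mostly up to about 76 µM; % is set by controls: 0 for no effect and ±100 for the full control effect; nearly all actives have a fitted effect of over 40% in size.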 A digest of the protocol:
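We seeded SH-SY5Y-GLuc-SERCaMP cells, added compounds (three concentrations in the primary run, eleven up to 76.6 uM in confirmation), incubated 16 h, depleted ER calcium with thapsigargin, and read luciferase 4 h later.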

Assay [8] has as its target Calcium and integrin-binding protein 1 (Homo sapiens) (UniProt Q99828). Nature of the assay: Confirmatory qHTS for Identification of Calcium Integrin Binding Protein 1 (CIB1) Competitor (AID 1508617). Note: potency is the fitted concentration of half-maximal effect; nearly all actives have a fitted effect of over 65% in size. The method, boiled down:
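Confirmatory qHTS measures displacement of a FITC-alphaIIb peptide (100 nM) from CIB1-GST (1 uM) by fluorescence polarization. Calcium-containing HEPES buffer, pH 7.4; two 15 min room-temperature incubations.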

Chain of Protein phosphatase 1D (Homo sapiens) (O15297 whole entry, looked up): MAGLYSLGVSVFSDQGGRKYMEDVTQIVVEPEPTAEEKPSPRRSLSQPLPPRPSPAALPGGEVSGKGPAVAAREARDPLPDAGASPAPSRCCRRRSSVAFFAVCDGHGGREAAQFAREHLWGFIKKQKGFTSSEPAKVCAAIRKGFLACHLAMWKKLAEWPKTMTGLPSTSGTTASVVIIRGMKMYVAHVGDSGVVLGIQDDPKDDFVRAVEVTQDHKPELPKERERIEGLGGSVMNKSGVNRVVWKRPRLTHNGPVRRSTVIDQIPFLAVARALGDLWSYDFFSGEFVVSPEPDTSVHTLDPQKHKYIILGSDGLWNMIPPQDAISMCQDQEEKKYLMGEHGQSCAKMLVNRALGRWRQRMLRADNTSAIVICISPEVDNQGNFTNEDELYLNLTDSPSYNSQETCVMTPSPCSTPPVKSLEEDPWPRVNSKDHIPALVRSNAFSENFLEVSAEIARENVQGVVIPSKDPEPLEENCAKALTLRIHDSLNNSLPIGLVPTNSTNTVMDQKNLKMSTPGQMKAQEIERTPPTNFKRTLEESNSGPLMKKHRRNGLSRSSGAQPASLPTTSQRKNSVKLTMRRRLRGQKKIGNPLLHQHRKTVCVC
Chain of Calcium and integrin-binding protein 1 (Homo sapiens) (Q99828 whole entry, looked up): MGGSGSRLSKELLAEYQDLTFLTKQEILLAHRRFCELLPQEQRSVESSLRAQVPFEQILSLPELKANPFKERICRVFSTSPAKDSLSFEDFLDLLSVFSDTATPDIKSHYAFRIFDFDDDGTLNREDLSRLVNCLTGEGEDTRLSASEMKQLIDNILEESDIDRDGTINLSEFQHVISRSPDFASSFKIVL

For `Cc1ccc(C(=O)C(C)CN2CCCCC2)cc1` (centres undefined), the Potency result in assay [1], in assay [3], in assay [4], in assay [5] and in assay [6] was “inactive” throughout. Further, the compound was called inactive in assay [2].

For `CCCN1CCCC[C@H]1C(=O)Nc1c(C)cccc1C`, the Potency result in assay [1], in assay [3], in assay [4], in assay [5] and in assay [6] was “inactive” throughout. Besides, the call in assay [2] was inactive.

For `N[C@@H](CCC(=O)N[C@@H](CS)C(=O)NCC(=O)O)C(=O)O`, the Potency result in assay [1], in assay [3], in assay [4], in assay [5] and in assay [6] was “inactive” in each case. Moreover, the result in assay [2] was inactive.

As for `CC(Cc1ccccc1)(NC(=O)CN)c1ccccc1` (centres undefined), the Potency result in assay [1], in assay [3], in assay [4], in assay [5] and in assay [6] was “inactive” each time. In assay [2], the call was inactive.

As for `CCOc1ccc(NC(=O)CC(C)O)cc1` (centres undefined), the Potency result in assay [1], in assay [3], in assay [4], in assay [5] and in assay [6] was “inactive” in each case. Also, the outcome in assay [2] was inactive.

For `CCN(CC)C(=O)N1CCN(C)CC1`, the Potency result in assay [1], in assay [3], in assay [4], in assay [5] and in assay [6] was “inactive” in each case. The result in assay [2] was inactive.

For the compound `C[C@]12C=CC(=O)C=C1[C@@H](F)C[C@@H]1[C@@H]2[C@@H](O)C[C@@]2(C)[C@H]1CC[C@]2(O)C(=O)CO`, the Potency result in assay [1], in assay [3], in assay [4], in assay [5] and in assay [6] was “inactive” in each case. For the same compound, the call in assay [2] was inactive.

Take `CC1(C)O[C@@H]2C[C@H]3[C@@H]4C[C@H](F)C5=CC(=O)C=C[C@]5(C)[C@H]4[C@@H](O)C[C@]3(C)[C@]2(C(=O)CO)O1`: the Potency entry in assay [1], in assay [3], in assay [4], in assay [5] and in assay [6] was “inactive” in each case. The compound was classed as inactive in assay [2].

As to `CC1=C(C(=O)O)N2C(=O)[C@@H](NC(=O)[C@H](N)c3ccc(O)cc3)[C@H]2SC1`, the Potency entry in assay [1], in assay [3], in assay [4], in assay [5] and in assay [6] was “inactive” each time. The result in assay [2] was inactive.

With `CC(=O)OCC(=O)[C@@]1(O)CC[C@H]2[C@@H]3CCC4=CC(=O)C=C[C@]4(C)[C@H]3[C@@H](O)C[C@@]21C`, the Potency result in assay [1], in assay [3], in assay [4], in assay [5] and in assay [6] was “inactive” each time. Also, the compound was classed as inactive in assay [2].

As to `NC[C@H]1O[C@H](O[C@H]2[C@H](O[C@@H]3O[C@H](CO)[C@@H](O)[C@H]3O)C(O)[C@H](N)C[C@@H]2N)[C@H](N)[C@@H](O)[C@@H]1O` (some centres undefined), the activity change, negative = inhibition in assay [1] is 6.77% [at 12.6 µM]; in assay [2], 17.3% [at 11.5 µM]; in assay [5] it was -22.5% [at 7.35 µM]. Moreover, the activity change in assay [3] is -8.96% [at 0.858 µM]. Moreover, in assay [4], the Potency entry was “inactive”. For the same compound, the % pathology change, negative = correction in assay [6] was 1.85% [at 9.22 µM].

As for `C[C@]12C=CC(=O)C=C1CC[C@@H]1[C@@H]2[C@@H](O)C[C@@]2(C)[C@H]1CC[C@]2(O)C(=O)CO`, the Potency result in assay [1], in assay [3], in assay [4], in assay [5] and in assay [6] was “inactive” each time. In addition, the result in assay [2] was inactive.

As for `OC[C@H]1O[C@@H](n2cnc3c(=S)nc[nH]c32)[C@H](O)[C@@H]1O`, the Potency result in assay [1], in assay [3], in assay [4], in assay [5] and in assay [6] was “inactive” throughout. For the same compound, the call in assay [2] was inactive.

In the case of `CCCCN1CCCC1C(=O)Nc1c(C)cc(C)cc1C` (centres undefined), the Potency result in assay [1], in assay [3], in assay [4], in assay [5] and in assay [6] was “inactive” throughout. In addition, the compound was classed as inactive in assay [2].

For the compound `COc1cc2c(cc1OC)[C@@H]1CC(=O)[C@@H](CC(C)C)CN1CC2`, the Potency result in assay [1], in assay [3], in assay [4], in assay [5] and in assay [6] was “inactive” throughout. The compound was called inactive in assay [2].

With `O=C1OC2(c3ccc(O)cc3Oc3cc(O)ccc32)c2ccccc21`, the Potency entry in assay [1], in assay [3], in assay [4] and in assay [5] was “inactive” each time. For the same compound, the compound was called inactive in assay [2]. In assay [6], the Potency was 7.08 µM (active).

On to `C[C@]12CCC(=O)C=C1CC[C@H]1[C@@H]3CC[C@](O)(C(=O)CO)[C@@]3(C)C[C@H](O)[C@@]12F`, for which the Potency entry in assay [1], in assay [3], in assay [4], in assay [5] and in assay [6] was “inactive” throughout. Moreover, the compound was called inactive in assay [2].

`CC(=O)Oc1ccc(C(=C2CCCCC2)c2ccc(OC(C)=O)cc2)cc1`: the Potency entry in assay [7] is “inactive”.

As for `NCCC(O)(P(=O)(O)O)P(=O)(O)O`, the Potency entry in assay [1] and in assay [4] was “inactive” each time. Moreover, the outcome in assay [2] was inactive.

`CC(O)C(=O)O` (centres undefined): the Potency result in assay [1], in assay [3], in assay [5] and in assay [6] was “inactive” each time. Moreover, the compound was called inactive in assay [2].

For the compound `CC(=O)N(O)CCCCCNC(=O)CCC(=O)N(O)CCCCCNC(=O)CCC(=O)N(O)CCCCCN`, the Potency entry in assay [1], in assay [4] and in assay [5] was “inactive” throughout. Also, the call in assay [2] was inactive.

With `CCCCC(CC)CN=C(N)NC(N)=NCCCCCCN=C(N)NC(N)=NCC(CC)CCCC` (centres undefined), the Potency result in assay [1] and in assay [5] was “inactive” in each case. In assay [2], the call was inactive. The Potency in assay [8] is 28.2 µM (active); in assay [6] it was 11.2 µM (active).

Regarding `Oc1c(I)cc(Cl)c2cccnc12`, the Potency result in assay [1] and in assay [3] was “inactive” throughout. In addition, the result in assay [2] was inactive. Also, the Potency in assay [6] was 5.62 µM (active).

As for `CCCCCCCCCCCCCCCCOP(=O)([O-])OCC[N+](C)(C)C`, the Potency result in assay [1], in assay [4] and in assay [5] was “inactive” throughout. The compound was called inactive in assay [2].

With `NC(=NCCCCCCN=C(N)/N=C(\N)Nc1ccc(Cl)cc1)/N=C(\N)Nc1ccc(Cl)cc1`, the Potency entry in assay [1], in assay [4] and in assay [5] was “inactive” in each case. The result in assay [2] was inactive.

Take `C[C@]12CCC(=O)C=C1[C@@H]1C[C@@H]1[C@H]1[C@@H]3[C@@H]4C[C@@H]4[C@@]4(CCC(=O)O4)[C@@]3(C)CC[C@@H]12`: the Potency entry in assay [1] and in assay [4] was “inactive” each time. The call in assay [2] was inactive.

Regarding `CN=C(NC#N)NCCSCc1csc(N=C(N)N)n1`, the Potency result in assay [1], in assay [3], in assay [5] and in assay [6] was “inactive” each time. In addition, the outcome in assay [2] was inactive.

Consider `CCCCC(=O)O[C@]1(C(=O)CO)CC[C@H]2[C@@H]3CCC4=CC(=O)CC[C@]4(C)[C@H]3[C@@H](O)C[C@@]21C`, for which the Potency entry in assay [1], in assay [3], in assay [5] and in assay [6] was “inactive” throughout. Further, in assay [2], the compound was called inactive.

Consider `CCCCCCCCCCCCCCCC[N+](C)(C)CC`, for which the Potency result in assay [1], in assay [3] and in assay [5] was “inactive” throughout. The outcome in assay [2] was inactive.
